Measurements published in paper PMC4336329 (PLoS ONE, 2015).
About 14,000 (4.5%) of roughly 310,000 compounds showed an effect of 50% or more. The effect is printed as a negative number. What follows is part of a selection rich in strong results, with near analogues and random picks from the rest.

What follows are compounds tested against human ether-à-go-go-related gene (hERG) potassium channel (human, UniProt Q12809) (assay: primary screen, population patch clamp on CHO cells stably expressing hERG; higher = less effect of the substance).
Chain of human ether-à-go-go-related gene (hERG) potassium channel (Q12809 whole entry, looked up): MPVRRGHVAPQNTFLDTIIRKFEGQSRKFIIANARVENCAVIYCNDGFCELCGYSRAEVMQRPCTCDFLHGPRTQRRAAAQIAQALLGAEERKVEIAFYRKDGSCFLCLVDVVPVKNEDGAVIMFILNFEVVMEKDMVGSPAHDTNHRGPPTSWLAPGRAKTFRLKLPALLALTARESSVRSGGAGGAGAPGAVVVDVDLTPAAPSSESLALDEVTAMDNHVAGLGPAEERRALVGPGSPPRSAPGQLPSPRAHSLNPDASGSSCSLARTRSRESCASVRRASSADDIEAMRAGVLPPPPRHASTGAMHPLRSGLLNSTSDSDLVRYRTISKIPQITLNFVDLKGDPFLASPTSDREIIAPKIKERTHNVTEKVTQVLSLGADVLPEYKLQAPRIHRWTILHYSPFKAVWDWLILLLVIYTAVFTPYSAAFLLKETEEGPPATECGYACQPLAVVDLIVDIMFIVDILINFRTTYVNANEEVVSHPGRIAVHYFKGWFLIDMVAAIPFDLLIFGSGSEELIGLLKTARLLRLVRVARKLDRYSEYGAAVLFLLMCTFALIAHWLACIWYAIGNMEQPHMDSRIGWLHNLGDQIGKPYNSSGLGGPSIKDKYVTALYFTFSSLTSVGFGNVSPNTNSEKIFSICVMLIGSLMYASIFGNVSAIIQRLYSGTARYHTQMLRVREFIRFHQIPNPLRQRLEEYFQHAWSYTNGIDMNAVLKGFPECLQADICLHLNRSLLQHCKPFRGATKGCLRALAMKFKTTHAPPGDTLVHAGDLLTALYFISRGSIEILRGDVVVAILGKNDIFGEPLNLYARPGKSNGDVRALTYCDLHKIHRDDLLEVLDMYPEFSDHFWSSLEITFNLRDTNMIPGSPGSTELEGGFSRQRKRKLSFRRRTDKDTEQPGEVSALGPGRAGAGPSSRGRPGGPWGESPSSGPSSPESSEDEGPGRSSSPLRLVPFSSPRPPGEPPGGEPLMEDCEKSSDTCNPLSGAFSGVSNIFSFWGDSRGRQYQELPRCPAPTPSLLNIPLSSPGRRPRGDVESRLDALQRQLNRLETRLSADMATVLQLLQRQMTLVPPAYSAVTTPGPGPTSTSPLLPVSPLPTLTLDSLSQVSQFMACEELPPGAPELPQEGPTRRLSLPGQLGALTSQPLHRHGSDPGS
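Also: peak tail current of the secondary pulse compared with the same well before compound.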

Compound | hERG current change (%, negative = inhibition) at 10uM [%]
O=C(CN1C(=O)NC(c2ccccc2)(c2ccccc2)C1=O)N1CCN(c2ccc(F)cc2)CC1 | -68.4
NC(=O)c1cc([N+](=O)[O-])ccc1N1CCN(Cc2ccccc2)CC1 | -41.8
Cc1ccc(-n2nnc3c(=O)n(CC(=O)NCc4ccccc4)cnc32)cc1 | -15.5
COc1ccc(CCNC(=O)CSc2nc(=O)n3cccc(C)c3n2)cc1OC | 15.8
N#CC1=C(N)Oc2c(c(=O)oc3ccccc23)C1c1cccnc1 (stereo not drawn) | 5.62
CCOc1ccccc1CN1CCN(CCCc2ccccc2)CC1CCO (stereo not drawn) | -64.9
S=c1[nH]nc(COc2ccccc2)n1/N=C/c1ccc(Br)s1 | -18.8
Cc1nn(-c2ccccc2)c(C)c1NC(=O)COC(=O)CCc1ccccc1 | -10.2
CC(CC(=O)O)CC(=O)Nc1cc([N+](=O)[O-])ccc1O (stereo not drawn) | -2.89
CO[C@@]1(NC(=O)CSCC#N)C(=O)N2C(C(=O)[O-])=C(CSc3nnnn3C)CS[C@@H]21.[Na+] | 4.09
Cc1ccc(-c2nnc3c4ccccc4c(C)nn23)cc1S(=O)(=O)N1CCN(C)CC1 | -6.7
CCNc1nc(SC(C)C(=O)Nc2ccccc2)nc(N(C)C)n1 (stereo not drawn) | 11.8
CC(C)C(CO)N1CCN(Cc2ccccc2)CCC1=O (stereo not drawn) | 4.74
Cc1ccc(S(=O)(=O)Nc2cc(C(=O)NCCN(C)C)ccc2N2CCCC2)cc1 | -6.83
COc1ccccc1NC(=O)CN1CCC(c2nc3ccc(C)cc3[nH]2)CC1 | -57.7
CCOc1ccc(C2=Nn3c(nnc3-c3ccc(OC)cc3)SC2)cc1 | -16
CC(C)(Oc1ccc(Cl)cc1)C(=O)NCC(c1cccs1)N1CCOCC1 (stereo not drawn) | -5.84
CCCCCCCCCCOC(=O)Cn1c(COc2ccccc2OC)[n+](C)c2ccccc21.[Cl-] | -77.3
c1coc(CNc2nc(-c3cccs3)cs2)c1 | -9.83
Cc1nnc(SCC(=O)c2ccc(Cl)cc2)s1 | -9.82
CCN(C(=S)NCCOC)c1cccc2ccccc12 | 8.8

Compound | hERG current change (%, negative = inhibition) at 10uM [%]
O=C(Cn1nc(Cc2cccnc2)c2ccccc2c1=O)NCc1ccc2c(c1)OCO2 | -25.8
COC(=O)c1ccc(Oc2coc3cc(OCc4cnn(-c5ccccc5)c4)ccc3c2=O)cc1 | 7.07
CC(=O)N1c2ccc(S(=O)(=O)N3CCC(C(=O)Nc4cc(C)cc(C)c4)CC3)cc2CC1C (stereo not drawn) | 2
Cc1ccccc1NS(=O)(=O)c1ccc(-c2ccc(=O)[nH]n2)o1 | -2.13
O=C1c2ccccc2C(=O)N1CCSc1ncn[nH]1 | 19.7
COc1ccc(-n2nc(C(=O)NCC(=O)N3CCN(c4cccc(Cl)c4)CC3)c3ccccc3c2=O)c(OC)c1 | -2.74
CCc1ccc(NC(=O)NCCN2CCc3ccccc3C2)cc1 | -54.7
Fc1ccc2c(c1)Sc1ccc(Cl)cc1CC2N1CCN(CCC2OCCO2)CC1 (stereo not drawn) | -8.68
COC(=O)c1cc2sc(Cl)cc2n1CC(=O)Nc1ccc(OC)c(OC)c1OC | -68.9
CC(=O)Nc1ccc2c(c1)NC(=O)CC2 | 18.3
Cc1ccc(S(=O)(=O)c2ncccc2[N+](=O)[O-])cc1 | -64
O=C(c1ccc(S(=O)(=O)NCc2ccco2)cc1)N1CCN(c2ccc(F)cc2)CC1 | -31.5
COc1ccc(CNC(=O)c2cccnc2Sc2ccc(C)c(C)c2)cc1 | 3.63
CCCCCn1c(=O)c(C(=O)NCc2ccccc2)c(O)c2ccccc21 | 15.2
O=C1CC(N2CCN(c3ccc(F)cc3)CC2)C(=O)N1Cc1cccs1 (stereo not drawn) | -42.5
N#Cc1nc(-c2ccc(OCc3ccc(Cl)cc3)cc2)oc1NCCCn1ccnc1 | 5.77
CCS(=O)(=O)Nc1cccc(C2=NN(S(=O)(=O)CC)C(c3ccccc3)C2)c1 (stereo not drawn) | 1.69
O=C(NCc1c(Cl)cccc1Cl)c1ccc2nnsc2c1 | 8.96
O=C(NCC1CCN(S(=O)(=O)c2ccccc2)CC1)Nc1ccc(F)cc1F | -4.47
CCOC(=O)C1CN(S(=O)(=O)c2ccc(C)cc2)c2cc(S(=O)(=O)CC)ccc2O1 (stereo not drawn) | -41
COc1ccc(/C=C2\SC(=S)N(CCC(=O)Nc3ccccn3)C2=O)cc1OC | 26.2

Compound | hERG current change (%, negative = inhibition) at 10uM [%]
CC(CCc1ccccc1)N1CCN(C)CC1 (stereo not drawn) | -20.4
CC(C)Cn1c(N)c(C(=O)COC(=O)c2ccccc2Cl)c(=O)n(C)c1=O | -41.7
COc1ccc(-n2cc(-c3ccccc3)c3c(N4CCN(CCO)CC4)ncnc32)cc1 | -42
O=C(CCn1cnnn1)Nc1cccc(F)c1 | 21.3
Cc1nn(C)c(C)c1C(C)NC(=O)c1ccc(OC2CCN(Cc3ccccn3)CC2)cc1 (stereo not drawn) | 18
CCc1ccc(OC(=O)c2cccnc2)cc1 | 21.6
CCOC(=O)c1cn(Cc2ccc(C)cc2)c2cc(F)ccc2c1=O | -10.9
O=C(CCCN1CCC(NC(=O)c2ccccc2)CC1)c1ccc(Cl)cc1 | -77.8
CCc1ccc(CNCCc2ccc(F)cc2)cc1 | -72.8
COc1ccc2cc1Oc1ccc(cc1)C[C@H]1c3cc(c(OC)cc3CCN1C)Oc1c(OC)c(OC)cc3c1[C@H](C2)N(C)CC3 | -37.4
O=C1CCCc2c1nc(-c1ccco1)n2O | 12.1
N#Cc1ccccc1/C=N/Nc1nc(-c2ccccc2)c2cc(Br)ccc2n1 | -67.4
COc1ccc(CNC(=O)CCc2nnc3ccc(N4CCC5(CC4)OCCO5)nn23)cc1 | 15.1
Cc1ccc(OCC(=O)Nc2ccc(N3CCN(C(=O)c4ccc(C)cc4)CC3)cc2)cc1 | 9.99
CC1(c2nnc(-c3ccccc3)o2)CC(c2c(Cl)cccc2Cl)=NO1 (stereo not drawn) | 23.4
O=C(COc1ccc([N+](=O)[O-])cc1)N(C1CCCCC1)C1CCS(=O)(=O)C1 (stereo not drawn) | -37
O=C(CSc1ncnc2scc(-c3ccccc3)c12)Nc1ccc(C(=O)O)cc1 | 8.17
COc1cccc(C(=O)C2CCCN(C3CCOCC3)C2)c1 (stereo not drawn) | -50.4
COc1ccc(S(=O)(=O)Nc2nc3c(s2)C(=O)CC(C)(C)C3)cc1 | -10.3
Cn1c(C(=O)N2CCN(C(=O)c3ccco3)CC2)cc2c(=O)n3ccccc3nc21 | -14.5
N#CC(=C=[N-])c1nc2ccccc2nc1-[n+]1ccccc1 | -2.11

Compound | hERG current change (%, negative = inhibition) at 10uM [%]
CC(C)Cn1c(NCCN(C)C)nc2c1c(=O)[nH]c(=O)n2C | 10.1
Cc1ccc(-c2noc(-c3ccno3)n2)cc1 | 9.19
COC(=O)C1=C(c2ccc(F)cc2F)C[C@@H]2CC[C@H]1N2C(=O)NC1Cc2ccccc2C1 | -16.9
Cc1nnc(-c2ccc(Cl)cc2)nc1NCCN(C)C | -38.9
COc1ccc(N2CCN(C(=O)CCc3c[nH]c4ccccc34)CC2)cc1 | -10.2
COc1ccc(C(CNC(=O)c2cccc(Br)c2)N2CCCC2)cc1 (stereo not drawn) | -31.6
COc1cc(CNCc2ccccc2)ccc1OCC(O)c1ccccc1.O=C(O)C(=O)O (stereo not drawn) | -24.9
COc1ccccc1CNC(=O)C1CCN(c2ncnc3c2nc2n3CCCCC2)CC1 | 6.69
Cc1csc(NC(=O)c2ccc(COc3ccccc3)o2)n1 | -17.7
COc1cc(O)c(C(CCN2CCOCC2)c2ccc3c(c2)OCO3)c(OC)c1 (stereo not drawn) | -59.5
CCCn1c2ccccc2c2cc(C(=O)O)ccc21 | 6.24
Cc1ccc(N(CCCCN2C(=O)c3ccccc3C2=O)C(=O)c2cccc([N+](=O)[O-])c2)cc1 | -59.5
CC(C)=NNC(=O)c1c(O)c2ccccc2[nH]c1=O | -20
Cc1cccn2cc(-c3ccc(F)cc3)nc12 | -14.1
CS(=O)(=O)Nc1ccc(N2CCN(c3ccc(C(F)(F)F)cn3)CC2)nc1 | -4.03
CCN(CC)c1ccc(NC(=O)Cn2cc3c(n2)CCC(C)C3)c(C)c1 (stereo not drawn) | -3.35
Cc1ccc(SCC(=O)Nc2oc(C)c3c(C)n[nH]c(=O)c23)cc1C | -27.6
CC1CC(C)CN(S(=O)(=O)c2cccc(C(=O)N3CCN(c4ccc(F)cc4)CC3)c2)C1 (stereo not drawn) | -51.9
O=C(COc1ccc(Br)cc1)NNC(=O)c1ccc(-n2cncn2)c([N+](=O)[O-])c1 | -61
O=C(c1ccc2c3c(cccc13)CC2)C1CCCN(Cc2ccc(OCCO)cc2)C1 (stereo not drawn) | -70.4
COc1ccc(C(=O)c2c[nH]c(C(=O)N=CN(C)C)c2)cc1 | 10.2
